# Screening data from PubChem BioAssay.
# Only some compounds are listed: those with a hit (about 3.1% of all), similar ones and a draw of the others.
# IL-2 act = IL-2 activation | activation, % (series mostly up to about 46 µM) | 360,000 compounds, 0.065% hits | IL-2 activation reporter assay, cell-based qHTS; stimulated with anti-CD3/CD4/CD28 beads; in transgenic mouse T cells | AID 652025; in the data active = activation above about 50%; inconclusive = mostly about 30% to 49%; also: 0% is about no effect
#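 Using fluorescent plate cytometry, EGFP and DsRed are detected in transgenic mouse T cells stimulated 18 h at 37 degrees C with antibody-coated beads after 60 min compound pretreatment.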
# ELG1 repair inh = blocks ELG1-dependent DNA repair in HEK293T cells; 330,000 compounds, 2.3% hits; AID 504467; Potency, µM (top dose mostly 46.1 µM), without a hit: at the highest dose activity change, negative = inhibition, most hits filed as inhibitors; HEK293T ELG1-luciferase reporter, luminescence, 16 h; DNA damage induced by 5-fluorouridine; also: potency is read from the fitted curve at half-maximal effect; % is scaled to controls: 0 for no effect and ±100 for the full control effect; nearly all actives have a fitted effect of over 55% in size
#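 Luminescence from the luciferase reporter, measured 30 min after ONE-Glo reagent at room temperature, was the read-out. Beforehand, 2,000 cells per well were exposed for 16 hr at 37 °C to 5-fluorouridine together with compound or vehicle.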
# BRCA1 expr act = BRCA1 expression activation | MCF7-BRCA1-FFLuc reporter, luminescence, 48 h; response scale: scaled: vehicle 0%, 10 µM genistein 100% | Potency, µM (top dose mostly 46.1 µM), inactives show top-dose activation, hits mostly activators | 380,000 compounds, 1.1% hits | AID 624202; also: potency is read from the fitted curve at half-maximal effect; nearly all actives have a fitted effect of over 80% in size
#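 Compounds are tested at multiple concentrations on MCF7 BRCA1-luciferase reporter cells seeded at 2000 per well; after 48 h, a single luminescence end-point is taken and curves fitted to the normalized data.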
# Nrf2 ARE act = activates Nrf2 signaling; AREc32 ARE-luciferase reporter (MCF7-derived line), luminescence, 24 h; Potency, µM (titrated, usually from 46.1 µM), for the others: top-dose activation, hits mostly activators; 410,000 compounds, 0.31% hits; AID 624171; also: potency is read from the fitted curve at half-maximal effect; % of control where 0% means no effect; nearly all actives have a fitted effect of over 65% in size
#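 AREc32_Fluc, 1000 cells/well, OPTI-MEM + 5% FBS, o/n 37 deg C 5% CO2; 23 nL cpd by pin tool, 24 hr; Steady-Glo 30 min RT, luminescence.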
# ELG1 FLuc counter = luciferase inhibition in cell-free luciferin readout for ELG1 hits; shares compounds with ELG1 repair inh; cell-free firefly luciferase luminescence counter-screen, ViewLux; Potency, µM (series often up to 46.1 µM), without a hit: at the highest dose activity change, negative = inhibition, usual class: inhibitors; 350 compounds, 3% hits; AID 624247; also: potency is read from the fitted curve at half-maximal effect; % is scaled to controls: 0 for no effect and ±100 for the full control effect
# ELG1-Luc inh = confirmation of human ELG1-dependent DNA repair inhibitors. AID 624248. Potency, µM (top dose mostly 46.1 µM), for inactives: at the highest dose activity change, negative = inhibition, usual class: inhibitors. HEK293T ELG1-luciferase levels, luminescence; cells co-treated with 5-fluorouridine. shares compounds with ELG1 repair inh. 670 compounds, 68% hits; also: potency is read from the fitted curve at half-maximal effect; % is scaled to controls: 0 for no effect and ±100 for the full control effect; nearly all actives have a fitted effect of over 55% in size
# ELG1 MMS Luc = MMS-stimulated human ELG1 repair inhibition, confirmed; shares compounds with ELG1 repair inh; HEK293T luciferase-tagged ELG1 level, MMS stimulated; Potency, µM (doses to about 46.1 µM), without a hit: at the top dose activity change, negative = inhibition, hits mostly inhibitors; 670 compounds, 53% hits; AID 624249; also: potency is read from the fitted curve at half-maximal effect; % is scaled to controls: 0 for no effect and ±100 for the full control effect; nearly all actives have a fitted effect of over 60% in size
# ELG1 5FU viab = confirmation of ELG1 repair inhibitors: viability with 5FU | shares compounds with ELG1 repair inh | cell viability with 5-FU, ELG1-dependent repair | Potency, µM (top dose mostly 46.1 µM), inactives show top-dose activity change, negative = viability loss, usual class: cytotoxic | 670 tested, under 10 active | AID 624250;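 also: ELG1-luc HEK293T cells cotreated with 5-fluorouridine at 10 µM final; potency is read from the fitted curve at half-maximal effect; viability measured 16 h after compound addition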
# ELG1 MMS cell = confirmation of ELG1 repair inhibitors: viability with MMS; Potency, µM (series often up to 46.1 µM), for inactives: top-dose activity change, negative = viability loss, most hits filed as cytotoxic; Cell viability with MMS, ELG1-dependent DNA repair; 670 compounds, 33% hits; shares compounds with ELG1 repair inh;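 also: ELG1-luc HEK293T cells co-treated with 10 µM MMS; potency is read from the fitted curve at half-maximal effect; viability read 16 h after compound addition; % is scaled to controls: 0 for no effect and ±100 for the full control effect; nearly all actives have a fitted effect of over 60% in size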
# ELG1 unstim viab = affects unstimulated cell viability, ELG1 hit counter-screen. Potency, µM (highest dose often 45.9 µM), without a hit: at the top dose activity change, negative = loss of viability, hits mostly cytotoxic. shares compounds with ELG1 repair inh. AID 624252. cell viability counter-screen, unstimulated, luminescence. 900 compounds, 8% hits;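 also: potency is read from the fitted curve at half-maximal effect; compound exposure lasted 16 hours before reading; % is scaled to controls: 0 for no effect and ±100 for the full control effect; nearly all actives have a fitted effect of over 55% in size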
# FLuc enzyme = inhibits purified firefly luciferase, counter-screen for ELG1 hits | 350 compounds, 10% hits | Potency, µM (top dose mostly 57.5 µM), for the others: at the top dose activity, negative = inhibition, hits mostly inhibitors | purified firefly luciferase, luminescence counter-screen | shares compounds with ELG1 repair inh | AID 624253; also: potency is read from the fitted curve at half-maximal effect; % is scaled to controls: 0 for no effect and ±100 for the full control effect
# Starred values were filed as active, the others as inactive; ? = inconclusive; . = no result shown. Unless noted, calls follow the shape of the dose curve; as a rule, active = well fitted curve in the direction sought with a large enough effect; inconclusive = small, poorly fitted or top-dose-only effect, or another doubt; inactive = no such curve, though single readings can be large; an effect the other way counts as inactive or inconclusive.
SMILES,IL-2 act,ELG1 repair inh,BRCA1 expr act,Nrf2 ARE act,ELG1 FLuc counter,ELG1-Luc inh,ELG1 MMS Luc,ELG1 5FU viab,ELG1 MMS cell,ELG1 unstim viab,FLuc enzyme
CC(C)(C)OC(=O)NCc1ccc(NC(=O)c2nc[nH]c2C(=O)NCCCNC(=O)c2[nH]cnc2C(=O)Nc2ccc(CNC(=O)OC(C)(C)C)cc2)cc1,-0.5,1.83µM*,4.2%,0.1%,.,2.23µM*,12.5µM*,?,25µM*,?,.
CC(C)(C)OC(=O)C[C@@H]1C/C=C\C[C@@H](CC(=O)N(CCO)Cc2ccccc2)C(=O)NC[C@H](c2ccccc2)OC1=O,2.9,1.46µM*,-6.8%,-0.8%,.,12.5µM*,7.91µM*,11.0%,?,?,.
NC(=O)c1ccc(N2CCN(S(=O)(=O)c3cccs3)CC2)c([N+](=O)[O-])c1,-0.8,2.31µM*,-18.7%,2.8%,.,?,0.996µM*,-6.2%,0.791µM*,12.5µM*,.
O=C(NOCc1ccccc1)c1ccccc1,-4.2,?,1.26µM*,-1.6%,.,.,.,.,.,-11.6%,.
Cc1cc(=O)oc2cc(NC(=O)c3ccc(OC(F)F)cc3)ccc12,0.3,?,81.4%,0.2%,.,.,.,.,.,-2.0%,.
CN1OC[C@@H]2CN(C(=O)NC3CCCCC3)[C@H](c3ccc(N4CCCCC4)cc3)C[C@@H]21,-0.8,.,9.7%,0.2%,.,.,.,.,.,.,.
CCOC(=O)c1cnc(Nc2nc3ccccc3o2)nc1C,-2.0,?,-78.1%,-0.8%,.,.,.,.,.,.,.
CCc1nn(CC(=O)N(CC)Cc2ccccc2)c(=O)c2cc3occc3n12,.,.,-15.0%,0.0%,.,.,.,.,.,.,.
COCC(C)n1c(C)cc(C(=O)COC(=O)c2cc(=O)[nH]c3ccccc23)c1C (centres undefined),-4.7,?,-56.8%,-0.7%,.,.,.,.,.,6.1%,.
N=c1c(S(=O)(=O)c2ccc(Br)cc2)cc2c(=O)n3ccccc3nc2n1Cc1ccccc1,-3.7,0.8%,-12.6%,0.1%,.,.,.,.,.,.,.
Cc1cccc(C(=O)OCC(=O)c2c(N)n(CC(C)C)c(=O)n(C)c2=O)c1[N+](=O)[O-],-2.2,4.47µM*,-26.1%,0.3%,.,12.5µM*,7.05µM*,3.2%,6.28µM*,?,.
Cc1cccc(-c2noc(CCC(=O)N3CCN(c4cc(C)ccc4C)CC3)n2)c1,-0.6,?,?,3.8%,.,.,.,.,.,0.4%,.
COC(=O)c1ccc(OCC2c3cc(OC)c(OC)cc3CCN2C(C)=O)cc1 (centres undefined),-0.6,6.51µM*,-4.5%,3.2%,29.1%,9.97µM*,?,?,?,?,-16.3%
C=C1C(c2ccc(C)cc2)=CCc2cc(C)cc(C)c21,.,.,.,.,180.7%,.,.,.,.,?,5.17µM*
Cc1c(C(=O)Nc2nccs2)oc2ccc(Br)cc12,-5.1,?,-23.5%,10.5%,.,.,.,.,.,-8.4%,.
O=C(CN1CCCC1)N1c2ccccc2C=Cc2ccccc21,-0.3,5.6%,1.2%,0.0%,.,.,.,.,.,.,.
COc1cc(C(=O)NCCOc2cc(C)ccc2C(C)C)cc(OC)c1OC,-0.5,4.61µM*,-68.9%,0.3%,.,14.1µM*,7.05µM*,-4.2%,5.6µM*,?,.
